Source: PubChem BioAssay (NCI)
This is part of a sample that, as a whole, favours compounds with a hit. Of some 83,000 tested, about 20% had one in any assay.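 Growth was measured after 48 h exposure to one concentration of compound in 96-well plates. Values under 10 count as active.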 The source made the active and inactive calls.

Tests used:
Test in all cases: NCI-60 one-dose screen, 48 h (100 = growth as untreated, 0 = no growth, -100 = all killed)
Conditions in all cases: 10 µM unless noted
NCI-H23 lung = tested on: NCI-H23 lung
NCI-H226 lung = tested on: NCI-H226 lung
NCI-H322M lung = tested on: NCI-H322M lung
HOP-62 NSCLC = tested on: HOP-62 NSCLC
NCI-H460 lung = tested on: NCI-H460 lung
HOP-92 NSCLC = tested on: HOP-92 NSCLC
NCI-H522 lung = tested on: NCI-H522 lung
A549/ATCC NSCLC = tested on: A549/ATCC NSCLC
786-0 renal = tested on: 786-0 renal
COLO 205 colon = tested on: COLO 205 colon

Measured: growth

COc1ccc(C2CC(c3cccc(Nc4ccncc4)c3)=NN2c2cc(Cl)cc(Cl)c2)cc1 (stereo not given)
inactive: NCI-H23 lung 80.2% | NCI-H226 lung 87.6% | NCI-H322M lung 75.9% | HOP-62 NSCLC 25.1% | HOP-92 NSCLC 54.9% | A549/ATCC NSCLC 26.5% | 786-0 renal 99.2%
active: NCI-H460 lung -77.6% | NCI-H522 lung 4.77% | COLO 205 colon -55.1%

CCN(CC)CCCC(C)Nc1c2c(nc3ccc(OC)cc13)CCCC2 (stereo not given)
inactive: NCI-H23 lung 87.7% | NCI-H226 lung 97.3% | NCI-H322M lung 90.6% | HOP-62 NSCLC 87.6% | NCI-H460 lung 92.7% | HOP-92 NSCLC 84.2% | NCI-H522 lung 112% | A549/ATCC NSCLC 108% | 786-0 renal 90.2% | COLO 205 colon 100%

CCOC(=O)C1CC(=O)c2cc(OC)c(OC)cc2C1 (stereo not given)
inactive: NCI-H23 lung 101% | NCI-H226 lung 92.6% | NCI-H322M lung 123% | HOP-62 NSCLC 96% | NCI-H460 lung 110% | HOP-92 NSCLC 84% | NCI-H522 lung 84.9% | A549/ATCC NSCLC 100% | 786-0 renal 96.2% | COLO 205 colon 127%

c1ccc(-c2nn(-c3ccccc3)[n+](-c3cccc4ccccc34)n2)cc1
inactive: NCI-H226 lung 26.9% | NCI-H322M lung 42.2% | HOP-62 NSCLC 41.7% | A549/ATCC NSCLC 23.4% | 786-0 renal 42.5%
active: NCI-H23 lung 1.91% | NCI-H460 lung 1.82% | HOP-92 NSCLC -13.2% | NCI-H522 lung -8.34% | COLO 205 colon 3.41%

COc1ccccc1N1CCN(C(=O)c2ccc3nc(NC(=O)c4ccc(NCCc5ccccc5)c([N+](=O)[O-])c4)sc3c2)CC1
inactive: NCI-H23 lung 81.9% | NCI-H226 lung 87.4% | NCI-H322M lung 91.5% | HOP-62 NSCLC 82.9% | NCI-H460 lung 86.5% | HOP-92 NSCLC 81.9% | NCI-H522 lung 80.4% | A549/ATCC NSCLC 91.3% | 786-0 renal 110% | COLO 205 colon 100%

CCCCCCN(C)Cc1ccc(OCCOc2ccc(CN(C)CCCCCC)cc2)cc1
inactive: NCI-H23 lung 11% | NCI-H226 lung 50% | HOP-62 NSCLC 17.9% | NCI-H522 lung 35.3% | A549/ATCC NSCLC 44%
active: NCI-H322M lung 3.16% | NCI-H460 lung -77.5% | HOP-92 NSCLC -9.72% | 786-0 renal -72.6% | COLO 205 colon -67.4%

COC(=O)Nc1nc2ccc(C(=O)c3cccc(I)c3)cc2[nH]1
active: NCI-H460 lung 4.52% | NCI-H522 lung -29.2% | COLO 205 colon -29.7%
inactive: NCI-H23 lung 22.1% | NCI-H226 lung 51.4% | NCI-H322M lung 39.4% | HOP-62 NSCLC 37% | HOP-92 NSCLC 51.5% | A549/ATCC NSCLC 15.3% | 786-0 renal 27.2%

O=C(CN1CCOCC1)Nc1ccc2ncnc(Nc3ccc(Oc4cccc(C(F)(F)F)c4)c(Cl)c3)c2c1
inactive: NCI-H23 lung 68.8% | NCI-H226 lung 75% | NCI-H322M lung 16.6% | HOP-62 NSCLC 73.9% | NCI-H460 lung 64.1% | HOP-92 NSCLC 53% | NCI-H522 lung 26% | A549/ATCC NSCLC 51.2% | 786-0 renal 65.3% | COLO 205 colon 76.9%

COc1nccnn1
inactive: NCI-H23 lung 107% | NCI-H226 lung 96.2% | NCI-H322M lung 91% | HOP-62 NSCLC 114% | NCI-H460 lung 122% | HOP-92 NSCLC 69.5% | NCI-H522 lung 109% | A549/ATCC NSCLC 102% | 786-0 renal 104% | COLO 205 colon 112%

COc1ccc(-c2cnnc3c(-c4cccc(C(F)(F)F)c4)cnn23)cc1
active: HOP-62 NSCLC 3.24% | 786-0 renal 7.61%
inactive: NCI-H23 lung 70.4% | NCI-H226 lung 60.9% | NCI-H322M lung 45.7% | NCI-H460 lung 36% | HOP-92 NSCLC 52.7% | NCI-H522 lung 27.5% | A549/ATCC NSCLC 63.5% | COLO 205 colon 135%

Cc1ccc(C2CC(c3cccc(Nc4ccncc4)c3)=NN2c2cc(Cl)cc(Cl)c2)cc1 (stereo not given)
active: NCI-H460 lung -73.4% | A549/ATCC NSCLC 4.87% | COLO 205 colon -43.1%
inactive: NCI-H23 lung 61.1% | NCI-H226 lung 86.3% | NCI-H322M lung 73.7% | HOP-62 NSCLC 40.5% | HOP-92 NSCLC 57.7% | NCI-H522 lung 21% | 786-0 renal 51%

N/C(=N\N=C\c1cc2ccccc2[nH]1)N/N=C/c1cc2ccccc2[nH]1
inactive: NCI-H23 lung 96.3% | NCI-H226 lung 93.7% | NCI-H322M lung 100% | HOP-62 NSCLC 95.7% | NCI-H460 lung 95.7% | HOP-92 NSCLC 76.6% | NCI-H522 lung 98% | A549/ATCC NSCLC 101% | 786-0 renal 98.7% | COLO 205 colon 102%

O=C1NC(=S)NC(=O)C1=Cc1cn(Cc2ccccn2)c2ccccc12
inactive: NCI-H23 lung 77.9% | NCI-H226 lung 86.7% | NCI-H322M lung 95.5% | HOP-62 NSCLC 53.6% | NCI-H460 lung 10.7% | HOP-92 NSCLC 66.9% | NCI-H522 lung 76.6% | A549/ATCC NSCLC 66.2% | 786-0 renal 43.9% | COLO 205 colon 58.4%

O=C1Nc2ccccc2/C1=N/c1nc(-c2ccc(Cl)cc2)cs1
inactive: NCI-H23 lung 75% | NCI-H226 lung 64.2% | NCI-H322M lung 92.6% | HOP-62 NSCLC 56% | NCI-H460 lung 67.7% | HOP-92 NSCLC 51.5% | NCI-H522 lung 50.1% | A549/ATCC NSCLC 49.4% | 786-0 renal 75.6% | COLO 205 colon 63.8%

CN1CCN(CC#CCNC(=O)[C@]23CCC(C)(C)C[C@H]2C2=CC[C@@H]4[C@@]5(C)Cc6c([nH]c7ccccc67)C(C)(C)[C@@H]5CC[C@@]4(C)[C@]2(C)CC3)CC1
inactive: NCI-H23 lung 95.8% | NCI-H226 lung 93.9% | NCI-H322M lung 88.7% | HOP-62 NSCLC 91.9% | HOP-92 NSCLC 52.7% | NCI-H522 lung 67% | A549/ATCC NSCLC 52.8% | 786-0 renal 64.5% | COLO 205 colon 51.2%
active: NCI-H460 lung -25.3%

CC[C@H](CC[C@@H](C)[C@H]1CC[C@H]2[C@@H]3CC=C4C[C@@H](OCCc5nn[nH]n5)CC[C@]4(C)[C@H]3CC[C@]12C)C(C)C
inactive: NCI-H23 lung 97.7% | NCI-H226 lung 110% | NCI-H322M lung 101% | HOP-62 NSCLC 98.4% | NCI-H460 lung 109% | HOP-92 NSCLC 147% | NCI-H522 lung 82.9% | A549/ATCC NSCLC 93.7% | 786-0 renal 101% | COLO 205 colon 118%

CCCCc1ccc(Nc2nnc(SCC(=O)NC(=O)NCC)s2)cc1
inactive: NCI-H23 lung 97.3% | NCI-H226 lung 95.7% | NCI-H322M lung 81.5% | HOP-62 NSCLC 96% | NCI-H460 lung 102% | HOP-92 NSCLC 61.4% | NCI-H522 lung 87.7% | A549/ATCC NSCLC 109% | 786-0 renal 95.9% | COLO 205 colon 202%

O=C(c1ccccc1)N1N=C(c2ccc(-n3ccc(C(F)(F)F)n3)cc2)CC1c1ccc[nH]1 (stereo not given)
inactive: NCI-H23 lung 96.4% | NCI-H226 lung 95.1% | NCI-H322M lung 80.6% | HOP-62 NSCLC 105% | NCI-H460 lung 100% | HOP-92 NSCLC 113% | NCI-H522 lung 76.5% | A549/ATCC NSCLC 82% | 786-0 renal 87.3% | COLO 205 colon 101%

COc1ccc(-c2nc(SC(C)C)nc(NNC(N)=O)c2C#N)cc1
inactive: NCI-H23 lung 97.8% | NCI-H226 lung 95.4% | NCI-H322M lung 94.2% | HOP-62 NSCLC 83.7% | NCI-H460 lung 94.5% | HOP-92 NSCLC 78% | NCI-H522 lung 63.4% | A549/ATCC NSCLC 88.6% | 786-0 renal 95.5% | COLO 205 colon 117%

CC(C)(O)C1CCCN1C(=O)c1ccccc1I (stereo not given)
inactive: NCI-H23 lung 94.6% | NCI-H226 lung 89.4% | NCI-H322M lung 101% | HOP-62 NSCLC 95.4% | NCI-H460 lung 85.8% | HOP-92 NSCLC 58.6% | NCI-H522 lung 83.9% | A549/ATCC NSCLC 92.1% | 786-0 renal 87.7% | COLO 205 colon 105%

Cn1/c(=N/NC(N)=S)ccc2ccccc21
inactive: NCI-H23 lung 94.9% | NCI-H226 lung 88.9% | NCI-H322M lung 82.4% | HOP-62 NSCLC 98.6% | NCI-H460 lung 108% | HOP-92 NSCLC 109% | NCI-H522 lung 88.9% | A549/ATCC NSCLC 97.7% | 786-0 renal 104% | COLO 205 colon 114%

CS(=O)(=O)OCCN(CCOS(C)(=O)=O)c1ccc(/C=N/Nc2ccc([N+](=O)[O-])cc2[N+](=O)[O-])cc1
inactive: NCI-H23 lung 73.6% | NCI-H226 lung 81.4% | NCI-H322M lung 94.5% | HOP-62 NSCLC 92.8% | NCI-H460 lung 37.5% | HOP-92 NSCLC 71.8% | NCI-H522 lung 91.5% | A549/ATCC NSCLC 80.8% | 786-0 renal 101% | COLO 205 colon 90%

CC(=O)OCCCCCNc1ccccc1
inactive: NCI-H23 lung 101% | NCI-H226 lung 104% | NCI-H322M lung 106% | HOP-62 NSCLC 102% | NCI-H460 lung 118% | HOP-92 NSCLC 109% | NCI-H522 lung 95.1% | A549/ATCC NSCLC 101% | 786-0 renal 101% | COLO 205 colon 107%

CN1CCN(c2cc(F)c(NC3=C(Cl)C(=O)c4ncccc4C3=O)c(F)c2)CC1
inactive: NCI-H226 lung 85.3% | NCI-H322M lung 102% | HOP-62 NSCLC 83.3% | A549/ATCC NSCLC 74.6% | COLO 205 colon 34%
active: NCI-H23 lung -61.2% | NCI-H460 lung 9.91% | HOP-92 NSCLC -79.9% | NCI-H522 lung -59.7% | 786-0 renal -72%

CN1CCN(C(=O)OCc2nc3c(N4CCOCC4)nc(-c4ccccc4)nc3n2C)CC1
active: NCI-H23 lung -77.1% | NCI-H226 lung -66.7% | HOP-62 NSCLC 4.63% | NCI-H460 lung -46.9% | HOP-92 NSCLC -63.5% | NCI-H522 lung -35.3% | A549/ATCC NSCLC 6.44% | 786-0 renal -83.3% | COLO 205 colon -53%
inactive: NCI-H322M lung 58.2%

COc1cc(/C=N/NC(=O)c2ccccc2Nc2cccc(C(F)(F)F)c2)ccc1O
inactive: NCI-H23 lung 91.5% | NCI-H226 lung 88.3% | NCI-H322M lung 103% | HOP-62 NSCLC 93.4% | NCI-H460 lung 100% | HOP-92 NSCLC 67.6% | NCI-H522 lung 81.9% | A549/ATCC NSCLC 100% | 786-0 renal 75.7% | COLO 205 colon 106%

COc1cc2nc(-c3ccc(C(F)(F)F)cc3)cc(OCCCN3CCCCC3)c2cc1OC
inactive: NCI-H23 lung 57.9% | NCI-H322M lung 62.3% | HOP-62 NSCLC 57.6% | NCI-H460 lung 17.7% | HOP-92 NSCLC 27.9% | NCI-H522 lung 33.6% | A549/ATCC NSCLC 44.4% | 786-0 renal 48.4% | COLO 205 colon 11.6%
active: NCI-H226 lung -11.8%
